Screening data as filed in PubChem BioAssay.
gsp antag – qHTS for Antagonists of gsp, the Etiologic Mutation Responsible for Fibrous Dysplasia/McCune-Albright Syndrome: qHTS | gsp-mutant cells, cAMP HTRF, 30 min | Potency, µM (highest dose often 76.9 µM), without a hit: top-dose activity change, negative = inhibition, hits mostly inhibitors | 0.4% of 340,000 active | AID 624288, 2012; calls by dose curve; cell line not stated here;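 further: intracellular cAMP measured with PDE inhibitor Ro 20-1724 present during compound exposure; potency means the concentration at half of the fitted maximal effect; on the % scale 0 is the no-effect control and ±100 the full control effect; nearly all actives have a fitted effect of over 65% in size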
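HTRF cAMP read-out (cAMP-d2 plus anti-cAMP antibody-K in lysis buffer, 30 min RT). Before lysis, cells are exposed to compounds with […] for 30 min at 37C in DPBS containing Ca/Mg, BSA and Tween 20.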
RXFP1 agonist – qHTS Assay for Agonists of the Relaxin Receptor RXFP1. Relaxin receptor 1 (Homo sapiens), Q9HBX9. HEK293T-RXFP1 cAMP TR-FRET, 30 min; response scale: percent of porcine relaxin response, buffer zero. Potency, µM (top dose mostly 57.5 µM), for the others: at the highest dose activation, usual class: activators. 0.3% of 370,000 active. AID 2676, 2010; active means well fitted activation curve with a large enough effect; inconclusive means small, poorly fitted or top-dose-only effect; further: potency means the concentration at half of the fitted maximal effect; on the % scale 0 is the no-effect control and ±100 the full control effect; nearly all actives have a fitted effect of over 60% in size
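cAMP rise read by TR-FRET after 30 min, 37C compound exposure (up to 58 uM) in RXFP1-transfected HEK293 cells with Ro 20174 present. EC50 from Hill-equation fits, with 29 nM porcine relaxin as 100% and buffer as basal.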
RXFP1 antagonist – qHTS Assay for Antagonists of the Relaxin Receptor RXFP1; Relaxin receptor 1 (Homo sapiens), Q9HBX9; HEK293-RXFP1, relaxin-stimulated cAMP HTRF, 30 min; hits give low values; activity change, negative = inhibition, % at 57.5 µM; AID 1259400, 2018; 0.59% of 350,000 active;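 active means activity change of -60% or lower, but not beyond a set lower limit; inconclusive means change between -60% and -40%, or beyond the set limit; inactive means change above -40%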; further: on the % scale 0 is the no-effect control and ±100 the full control effect
TSHR antagonist – Antagonists of the Thyroid Stimulating Hormone Receptor: HTS campaign; TSHR-expressing cells, TSH-stimulated cAMP HTRF, 2 h; hits give low values; activity change, negative = inhibition, % at 11.5 µM; 0.2% of 330,000 active;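 active means activity change below a set negative limit, meaning inhibition stronger than a set level, cut at about -70% in these data; inconclusive means activity change between two set negative limits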; further: on the % scale 0 is the no-effect control and ±100 the full control effect
Target sequence (P16473 whole entry, looked up): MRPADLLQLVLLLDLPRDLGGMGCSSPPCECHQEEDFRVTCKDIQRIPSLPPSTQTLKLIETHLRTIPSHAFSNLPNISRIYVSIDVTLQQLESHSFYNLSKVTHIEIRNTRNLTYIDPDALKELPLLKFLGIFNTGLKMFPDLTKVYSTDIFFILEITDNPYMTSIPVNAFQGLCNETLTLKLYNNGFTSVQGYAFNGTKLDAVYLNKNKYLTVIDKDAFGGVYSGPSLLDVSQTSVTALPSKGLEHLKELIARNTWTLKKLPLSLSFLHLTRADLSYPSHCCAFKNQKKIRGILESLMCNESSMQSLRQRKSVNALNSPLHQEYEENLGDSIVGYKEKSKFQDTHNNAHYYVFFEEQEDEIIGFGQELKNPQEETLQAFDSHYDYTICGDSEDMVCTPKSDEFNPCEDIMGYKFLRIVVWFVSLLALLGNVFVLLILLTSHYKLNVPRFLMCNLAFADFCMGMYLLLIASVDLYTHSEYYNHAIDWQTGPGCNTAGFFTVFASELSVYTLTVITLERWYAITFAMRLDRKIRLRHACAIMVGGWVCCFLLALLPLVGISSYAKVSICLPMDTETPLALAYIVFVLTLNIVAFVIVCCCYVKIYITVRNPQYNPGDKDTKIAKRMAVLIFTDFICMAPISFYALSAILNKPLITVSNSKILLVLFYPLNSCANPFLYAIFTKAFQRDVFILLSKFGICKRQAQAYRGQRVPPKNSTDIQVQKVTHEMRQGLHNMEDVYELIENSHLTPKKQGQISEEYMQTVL
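Read-out is FRET at 665 nm (cryptate excitation 337 nm) from a cryptate-tagged anti-cAMP antibody, competed by cell cAMP against cAMP-d2. Compounds are tested on freshly harvested TSHR cells challenged with 4nM TSH (EC80) for 2 hours at 37 deg C.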
gsp agonist – qHTS for Agonist of gsp, the Etiologic Mutation Responsible for Fibrous Dysplasia/McCune-Albright Syndrome: qHTS; 0.13% of 340,000 active; Potency, µM (top dose mostly 76.9 µM), inactives show at the highest dose activation (cAMP increase), actives largely listed as activators; gsp mutant cells, cAMP HTRF, 30 min; active means well fitted activation curve with a large enough effect; inconclusive means small, poorly fitted or top-dose-only effect, or another doubt; inactive means no such curve, though single readings can be large or run the other way; cell line not stated here;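 further: phosphodiesterase inhibitor Ro 20-1724 added with compounds to block cAMP breakdown; potency means the concentration at half of the fitted maximal effect; nearly all actives have a fitted effect of over 60% in size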
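Cells in DMEM/10% FBS with G418 were pretreated with compounds in DMSO plus […] (300 uM stock) for 30 min at 37C. cAMP was measured by HTRF (cAMP-d2 plus anti-cAMP antibody-K) after 30 min at room temperature.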
An asterisk follows results filed as active; ! = not confirmed by another sample; [ ] = dose if it differs, or a comment. Shown are actives, neighbours in structure and some others; about 1% of the full set was active somewhere.

Results for O=C(Nc1cc(C(=O)N2CCCC2)ccc1N1CCCC1)c1ccccc1F ?
gsp antag: 6.3µM*; RXFP1 agonist: -1%; RXFP1 antagonist: -26; TSHR antagonist: -4; gsp agonist: inconclusive

Results for COc1cc2nc(Nc3ccc(C)c(C)c3)nc(N)c2cc1OC ?
gsp antag: 16%; RXFP1 agonist: -1%; RXFP1 antagonist: -110*!; TSHR antagonist: 10; gsp agonist: -71%

What do the screens show for `CC(OC(=O)c1cccs1)C(=O)NCc1cccs1` (stereo not drawn)?
gsp antag: -7%; RXFP1 agonist: 3%; RXFP1 antagonist: 3; TSHR antagonist: 14; gsp agonist: 13%

What do the screens show for `CCc1nc(Nc2cccc(O)c2)c2oc3ccccc3c2n1`?
gsp antag: -26%; RXFP1 agonist: 5%; RXFP1 antagonist: -76*; TSHR antagonist: -10; gsp agonist: 22%

How did O=C(COc1ccc([N+](=O)[O-])cc1)N(Cc1ccccc1)Cc1ccccc1 do in these assays?
gsp antag: -19%; RXFP1 agonist: 1%; TSHR antagonist: -7; gsp agonist: -46%

What do the screens show for `Cc1cccc(S(=O)(=O)C(C#N)c2nc3ccccc3nc2N2CC(C)OC(C)C2)c1` (stereo not drawn)?
gsp antag: -37%; RXFP1 agonist: 4%; RXFP1 antagonist: -5; gsp agonist: -33%

Results for N#Cc1c(-c2cccs2)nc(SCc2ccc(Cl)cc2)[nH]c1=O ?
gsp antag: 16%; RXFP1 agonist: 16µM*; RXFP1 antagonist: -3; TSHR antagonist: inconclusive; gsp agonist: 73%[15.4 µM]

Results for COc1cc(OC)c(NC(=O)CCc2nc(C3=CCN(Cc4cccc(Cl)c4)CC3)no2)cc1Cl ?
RXFP1 agonist: 0%

What do the screens show for `O=C(Nc1ccccc1O)c1ccccc1O`?
gsp antag: 25µM*; RXFP1 agonist: -2%; RXFP1 antagonist: 8; TSHR antagonist: -11; gsp agonist: 11%

How did COc1ccc(-c2csc(NC(=O)c3ccccc3NS(=O)(=O)c3ccc(F)c(F)c3)n2)cc1 do in these assays?
gsp antag: 32µM*; RXFP1 agonist: 1%; RXFP1 antagonist: -27; TSHR antagonist: -88*; gsp agonist: -13%[15.4 µM]

Results for CCOc1ccc(CNC(=O)CCCn2c(=O)c3cccn3c3cccnc32)cc1 ?
RXFP1 agonist: 4%; RXFP1 antagonist: 1

How did Clc1cccc(CN2CCc3c([nH]c4ccccc34)C2)c1 do in these assays?
gsp antag: 3%; RXFP1 agonist: 2%; RXFP1 antagonist: -64*; TSHR antagonist: -9; gsp agonist: -315%

How did O=C(Nc1ccc(OC(F)F)c(Cl)c1)Nc1ccc2c(c1)OCO2 do in these assays?
gsp antag: inconclusive; RXFP1 agonist: -1%; RXFP1 antagonist: -19; TSHR antagonist: -18; gsp agonist: 1%

What do the screens show for `COc1ccc(-c2cc(C(C)=O)c(C)n2CCC(=O)Nc2ccc(C(F)(F)F)cc2)cc1`?
RXFP1 agonist: 0%; RXFP1 antagonist: -29

How did Cc1ccn2c(c1)nc(=O)c1cc(S(=O)(=O)N3CCOCC3)ccc12 do in these assays?
gsp antag: 6%; RXFP1 agonist: 6%; RXFP1 antagonist: -30; TSHR antagonist: -5; gsp agonist: inconclusive

What do the screens show for `COc1ccccc1CN1CCNC(=O)C1=O`?
RXFP1 agonist: 1%

Results for COc1ccccc1CNC(=O)CSc1nc2nc(C)c(Cc3ccccc3Cl)c(C)n2n1 ?
RXFP1 agonist: 0%; RXFP1 antagonist: -19

Results for CCCCN(C)CCn1c(=S)[nH]c2cc(OCC)c(OCC)cc2c1=O ?
gsp antag: -7%; RXFP1 agonist: -1%; RXFP1 antagonist: 5; TSHR antagonist: 11; gsp agonist: -68%

Results for CCCS(=O)(=O)c1nc(S(=O)(=O)c2ccc(C)cc2)c(NCCCN2CCCC2=O)s1 ?
gsp antag: -4%; RXFP1 agonist: 17%; RXFP1 antagonist: 23; TSHR antagonist: -10; gsp agonist: 2.8µM*

What do the screens show for `Cc1ccc(CN(Cc2ccco2)C(=O)COc2ccc(Cl)cc2)o1`?
RXFP1 agonist: -1%; RXFP1 antagonist: -69*

What do the screens show for `Cc1c(Cl)cccc1NC(=O)Cn1c(=O)n(Cc2ccco2)c(=O)c2oc3ccccc3c21`?
RXFP1 agonist: -1%; RXFP1 antagonist: -6

How did Cc1c(C(=O)N(C)c2ccccc2)sc2nc(-c3ccc(F)cc3)cn12 do in these assays?
RXFP1 agonist: 4%; RXFP1 antagonist: -30

How did CCCC(=O)Nc1c2c(nc3ccccc13)N(c1ccccc1)CC2 do in these assays?
gsp antag: 9%; RXFP1 agonist: 6%; RXFP1 antagonist: -21; TSHR antagonist: 12; gsp agonist: 4%[15.4 µM]

Results for COc1cc(NS(=O)(=O)c2ccc(N)cc2)nc(C)n1 ?
RXFP1 antagonist: -10

Results for Nc1ncccc1C(=O)OCC(=O)N1CCN(S(=O)(=O)c2ccc(Cl)cc2)CC1 ?
gsp antag: -8%; RXFP1 agonist: 1%; RXFP1 antagonist: 0; TSHR antagonist: 26; gsp agonist: 2%

How did NS(=O)(=O)c1ccc(CCNC(=O)c2ccc(Cl)s2)cc1 do in these assays?
gsp antag: -5%; RXFP1 agonist: 3%; RXFP1 antagonist: 3; TSHR antagonist: 4; gsp agonist: -17%

Results for COc1cc(C2c3c(-c4ccccc4)n[nH]c3C(=O)N2c2ccccc2)ccc1O (stereo not drawn) ?
gsp antag: 0%; RXFP1 agonist: 1%; RXFP1 antagonist: 4; TSHR antagonist: -35; gsp agonist: 1%

What do the screens show for `Cc1ccc(C)c(CSc2cn(CC(=O)N3CCCCCC3)c3ccccc23)c1`?
RXFP1 agonist: -2%; RXFP1 antagonist: -5

Results for COc1ccc(Cn2c(CCC(=O)NCc3ccc(Cl)cc3)nc3cccnc32)cc1 ?
RXFP1 agonist: 3%; RXFP1 antagonist: -19

How did Cc1ccc(C(=O)CSc2nc(-c3ccccc3)nc3c2CCCC3)cc1 do in these assays?
RXFP1 agonist: 6%

What do the screens show for `CCC1(C)Cc2c(sc3nc(SC)[nH]c(=S)c23)CO1` (stereo not drawn)?
gsp antag: -6%; RXFP1 agonist: 25µM*; RXFP1 antagonist: 8; TSHR antagonist: -14; gsp agonist: inconclusive

What do the screens show for `Cc1nc2c(C(=O)NCCc3ccc(Cl)cc3)cnn2c(C)c1Cc1c(F)cccc1Cl`?
RXFP1 agonist: 1%; RXFP1 antagonist: -21

What do the screens show for `Cc1c(C(=O)N(C)Cc2ccccc2)sc2nc(-c3ccc(F)cc3)cn12`?
RXFP1 agonist: 4%; RXFP1 antagonist: -68*

Results for COc1ccc(N2CC(NS(=O)(=O)c3cccs3)CC2=O)cc1 (stereo not drawn) ?
gsp antag: -2%; RXFP1 agonist: 2%; RXFP1 antagonist: -2; TSHR antagonist: 4; gsp agonist: 9%[15.4 µM]
